Results on 23 molecules are retold here after PubChem BioAssay (EPA / NIEHS).

Test [1] can be described thus: ATG_GRE_CIS: Attagene CIS-FACTORIAL HepG2 Assay for human Glucocorticoid Response Elements (GRE) (AID 2282947). The note with it: HepG2 GRE cis-reporter, Attagene multiplex mRNA; actives raise or lower the signal. In short, it runs like this:
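Following 24 h chemical exposure of transiently transfected HepG2 cells, total RNA was reverse-transcribed and reporter cDNA amplified, fluorescently labelled and sized by capillary electrophoresis. Signal gain or loss was fitted relative to DMSO vehicle.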

A short description of test [2]: ATG_ISRE_CIS: Attagene CIS-FACTORIAL HepG2 Assay for human Interferon Regulatory Factor 1 (IRF1) binding to an Interferon-Stimulated Response Element (ISRE) (AID 2282948). Particulars: HepG2 ISRE cis-reporter (Attagene), mRNA transcription readout; actives raise or lower the signal. In short, it runs like this: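 Transiently transfected HepG2 cells carrying cis-element reporter units, dosed 24 hours. Reporter mRNA quantified by RT-PCR, fluorescent primer extension, HpaI digestion and capillary electrophoresis. Bidirectional fitting relative to DMSO.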

A short description of test [3]: ATG_M_32_CIS: Attagene CIS-FACTORIAL HepG2 Assay for M32 Transcription Factor (Internal Marker) (AID 2282949).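 Note: background control marker of the multiplexed CIS panel rather than a real target.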 The note with it: HepG2 Attagene cis-factorial M32 reporter, mRNA; actives raise or lower the signal. In short, it runs like this: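 Fluorescent capillary electrophoresis peaks of HpaI-digested, FAM-labelled RT-PCR reporter products give the signal. Source: transiently transfected human liver HepG2 cells, 24 h after chemical dosing; bidirectional fitting against DMSO.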

A short description of test [4]: ATG_M_06_CIS: Attagene CIS-FACTORIAL HepG2 Assay for M06 Transcription Factor (Internal Marker) (AID 2282950). Particulars: HepG2 Attagene CIS-FACTORIAL M06 internal marker reporter; actives raise or lower the signal. In short, it runs like this: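 Cells (HepG2, transiently carrying cis-driven reporter units) receive chemical for 24 h before RNA isolation. Reporter cDNA is PCR-amplified, FAM-labelled by primer extension, HpaI-digested and sized on a capillary analyser.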

The target in test [5] is Hypoxia-inducible factor 1-alpha (Homo sapiens) (UniProt Q16665). As to the kind of experiment: ATG_HIF1a_CIS: Attagene CIS-FACTORIAL HepG2 Assay for human Hypoxia Inducible Factor 1 (HIF1A) (AID 2282951). The note with it: HepG2 Attagene cis-factorial HIF1a reporter transcription; actives raise or lower the signal. In short, it runs like this: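 HepG2, transient cis-reporter library, 24 h dosing. RNA → RT (oligo dT) → PCR → 6-FAM primer extension → HpaI → CE. Bidirectional curve fit vs DMSO.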

In test [6] the target is Hepatocyte nuclear factor 6 (Homo sapiens) (UniProt Q9UBC0). Description: ATG_HNF6_CIS: Attagene CIS-FACTORIAL HepG2 Assay for human Hepatocyte Nuclear Factor 6 (HNF6) (AID 2282952). Particulars: HepG2 Attagene cis-factorial HNF6 reporter transcription; actives raise or lower the signal. The gist of the method:
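Reporter mRNA induction or loss in HepG2 after 24 h exposure; transient cis-MRTU transfection; fragments quantified by capillary electrophoresis; bidirectional analysis, DMSO as negative control.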

The target in test [7] is Heat shock factor protein 1 (Homo sapiens) (UniProt Q00613). As to the kind of experiment: ATG_HSE_CIS: Attagene CIS-FACTORIAL HepG2 Assay for human Heat Shock Transcription Factor 1 (HSE) (AID 2282953). Particulars: HepG2 HSE cis-reporter, Attagene RNA transcription; actives raise or lower the signal. The gist of the method: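 Liver-derived HepG2 cells carry transiently introduced multiple reporter units governed by cis promoters. Reporter RNA measured 24 h post-dose through reverse transcription, PCR amplification, fluorescent labelling and capillary electrophoresis, normalised to DMSO.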

Test [8] is described as follows: ATG_MRE_CIS: Attagene CIS-FACTORIAL HepG2 Assay for human Metal Responsive Element (MRE) (AID 2282954). Particulars: HepG2 MRE cis-reporter transcription, Attagene multiplex; actives raise or lower the signal. In short, it runs like this: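 Step one: transfect HepG2 with cis-regulated reporter units. Step two: dose 24 h. Step three: isolate RNA, RT-PCR, 6-FAM label, HpaI digest, capillary electrophoresis. Fit bidirectionally to DMSO.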

The nature of test [9]: ATG_PBREM_CIS: Attagene CIS-FACTORIAL HepG2 Assay for human Phenobarbital-responsive Enhancer Module (PBREM) (AID 2282955). Particulars: HepG2 PBREM cis-reporter, Attagene multiplexed transcription; actives raise or lower the signal. In short, it runs like this:
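HepG2, transient MRTU transfection, 24 h dosing; RNA → oligo(dT) RT → PCR → 6-FAM extension → HpaI → CE. Bidirectional fit vs DMSO.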

Active and inactive are the calls of the source. Rule for the calls: active = hit-call score of the fitted dose curve at least 0.9, where 1 is the maximum; inactive = score below 0.9.

Chain of Hepatocyte nuclear factor 6 (Homo sapiens) (Q9UBC0 whole entry, looked up, the tested form may be a part): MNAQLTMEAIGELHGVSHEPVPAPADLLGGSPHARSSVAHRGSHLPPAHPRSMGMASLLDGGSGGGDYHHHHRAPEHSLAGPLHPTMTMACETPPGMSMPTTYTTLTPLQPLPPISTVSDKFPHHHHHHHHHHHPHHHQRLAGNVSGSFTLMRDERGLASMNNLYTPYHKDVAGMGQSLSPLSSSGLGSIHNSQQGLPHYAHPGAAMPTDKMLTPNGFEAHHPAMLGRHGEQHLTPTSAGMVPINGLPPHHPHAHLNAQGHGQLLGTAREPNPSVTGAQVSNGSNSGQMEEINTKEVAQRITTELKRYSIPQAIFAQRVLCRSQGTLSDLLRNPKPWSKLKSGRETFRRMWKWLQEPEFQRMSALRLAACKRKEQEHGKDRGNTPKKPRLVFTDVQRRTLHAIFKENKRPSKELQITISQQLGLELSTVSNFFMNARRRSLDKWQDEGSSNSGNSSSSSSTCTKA
Chain of Heat shock factor protein 1 (Homo sapiens) (Q00613 whole entry, looked up): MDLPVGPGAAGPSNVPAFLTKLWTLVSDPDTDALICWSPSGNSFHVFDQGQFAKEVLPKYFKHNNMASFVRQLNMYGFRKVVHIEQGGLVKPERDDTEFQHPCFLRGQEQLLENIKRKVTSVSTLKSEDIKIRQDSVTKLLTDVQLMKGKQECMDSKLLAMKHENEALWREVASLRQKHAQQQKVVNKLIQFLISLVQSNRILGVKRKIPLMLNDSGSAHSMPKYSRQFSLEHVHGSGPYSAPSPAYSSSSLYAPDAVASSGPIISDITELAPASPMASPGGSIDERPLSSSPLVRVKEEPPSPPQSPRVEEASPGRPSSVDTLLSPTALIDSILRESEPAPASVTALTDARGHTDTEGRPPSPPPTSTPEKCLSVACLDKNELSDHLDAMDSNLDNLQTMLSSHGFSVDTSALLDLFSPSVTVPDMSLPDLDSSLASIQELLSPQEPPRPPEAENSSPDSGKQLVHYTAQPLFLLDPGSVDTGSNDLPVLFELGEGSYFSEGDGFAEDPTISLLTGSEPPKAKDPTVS
Chain of Hypoxia-inducible factor 1-alpha (Homo sapiens) (Q16665 whole entry, looked up): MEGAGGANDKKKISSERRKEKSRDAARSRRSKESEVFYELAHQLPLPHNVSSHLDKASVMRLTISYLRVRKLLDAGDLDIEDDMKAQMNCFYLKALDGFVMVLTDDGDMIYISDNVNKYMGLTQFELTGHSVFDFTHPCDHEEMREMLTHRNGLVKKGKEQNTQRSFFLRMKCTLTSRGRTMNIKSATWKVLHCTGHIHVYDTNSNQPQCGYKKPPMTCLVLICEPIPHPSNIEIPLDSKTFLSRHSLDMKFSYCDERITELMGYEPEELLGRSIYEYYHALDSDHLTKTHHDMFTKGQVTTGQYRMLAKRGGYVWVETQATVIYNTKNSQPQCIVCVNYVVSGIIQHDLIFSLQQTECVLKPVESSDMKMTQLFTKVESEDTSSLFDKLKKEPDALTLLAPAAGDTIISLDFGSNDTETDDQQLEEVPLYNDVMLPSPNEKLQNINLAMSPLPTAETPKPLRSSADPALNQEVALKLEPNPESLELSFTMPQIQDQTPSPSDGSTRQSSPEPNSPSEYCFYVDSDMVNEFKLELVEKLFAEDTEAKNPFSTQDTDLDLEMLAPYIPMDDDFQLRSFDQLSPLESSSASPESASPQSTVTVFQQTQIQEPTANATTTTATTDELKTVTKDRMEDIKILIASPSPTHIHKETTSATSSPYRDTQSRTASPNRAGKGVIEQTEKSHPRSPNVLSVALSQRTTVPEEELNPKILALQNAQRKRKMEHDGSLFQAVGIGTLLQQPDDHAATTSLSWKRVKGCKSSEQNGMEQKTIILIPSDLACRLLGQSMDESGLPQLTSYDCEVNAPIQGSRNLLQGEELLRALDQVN

For the molecule `CNC(C)=O`, the molecule was classed as inactive in test [1], in [2], in test [3], in [4], in test [5] and in [6]. Moreover, the call in test [7], in test [8] and in [9] was inactive.

On to `COS(C)(=O)=O`, for which the molecule was called inactive in [1], in test [2], in test [3], in test [4], in [5] and in [6]. Also, the molecule was classed as inactive in test [7], in test [8] and in [9].

With `CCn1nc(C)c2c1C(=O)NCC(c1ccc(O)cc1)=N2`, the call in [1], in [2], in test [3], in [4], in test [5] and in [6] was inactive. In addition, the result in [7], in [8] and in [9] was inactive.

Usually AC50 stands for the midpoint of the concentration-response curve, whichever way the signal moves. Regarding `CCCCN1C(=O)[C@@H]([C@H](O)C2CCCCC2)NC(=O)C12CCN(Cc1ccc(Oc3ccc(C(=O)O)cc3)cc1)CC2`, the values for the AC50 in [2] and in test [8] were 93.5 µM (active) and 75.8 µM (active), respectively. For the same molecule, the molecule was classed as inactive in [3], in [4], in [5], in [6], in test [7] and in [9].

Consider `CCCCCCCC1CCC(=O)O1` (stereo not given), for which the call in test [1], in test [2], in [3], in test [4], in [5] and in [7] was inactive. Also, the outcome in test [8] and in [9] was inactive.

`OC[C@H]1O[C@@H]2O[C@H]3[C@H](O)[C@@H](O)[C@@H](O[C@H]4[C@H](O)[C@@H](O)[C@@H](O[C@H]5[C@H](O)[C@@H](O)[C@@H](O[C@H]6[C@H](O)[C@@H](O)[C@@H](O[C@H]7[C@H](O)[C@@H](O)[C@@H](O[C@H]1[C@H](O)[C@H]2O)O[C@@H]7CO)O[C@@H]6CO)O[C@@H]5CO)O[C@@H]4CO)O[C@@H]3CO`: the molecule was classed as inactive in test [1], in test [2], in [3], in test [4], in [5] and in [6]. The molecule was classed as inactive in test [7], in test [8] and in test [9].

As for `CC(=O)c1ccccc1`, the molecule was classed as inactive in test [2], in test [3], in test [4], in [5], in [6] and in [7]. Also, the result in test [8] and in [9] was inactive.

`CCOC(N)=O`: the molecule was called inactive in test [2], in [3], in [4], in [5], in test [6] and in [7]. In addition, the result in test [8] was inactive.

On to `CC(C)c1nnc2ccc(-c3ocnc3-c3cc(F)ccc3F)cn12`, for which the outcome in test [1], in test [2], in test [3], in test [4], in [5] and in test [7] was inactive. Further, the AC50 was 100 µM (active) in [8] and 83.4 µM (active) in test [9].

With `O=C1CN(N=Cc2ccc([N+](=O)[O-])o2)C(=O)N1`, the molecule was classed as inactive in test [1], in test [2], in test [3], in test [4], in test [7] and in [8]. Also, the outcome in [9] was inactive. The AC50 in [5] is 27.3 µM (active).

For `O=C(N[C@H](CO)[C@H](O)c1ccc([N+](=O)[O-])cc1)C(Cl)Cl`, the molecule was classed as inactive in [2], in [3], in test [4], in test [6], in test [7] and in test [8]. Further, in [9], the outcome was inactive.

Take `C=CN1CCCC1=O`: the call in [2], in [3], in [4], in test [5], in test [6] and in [7] was inactive. The molecule was called inactive in test [8] and in test [9].

For `NC(=O)N1c2ccccc2C=Cc2ccccc21`, the result in [2], in test [3], in test [4], in [5], in test [6] and in test [7] was inactive. Moreover, the molecule was classed as inactive in test [8] and in [9].

Regarding `NC(=O)NN=Cc1ccc([N+](=O)[O-])o1`, the molecule was called inactive in [1], in [2], in test [3], in test [4], in test [6] and in test [7]. Also, the call in test [8] and in [9] was inactive.

For the molecule `CCCCOC(=O)c1ccccc1`, the call in [1], in test [2], in test [3], in test [4], in [5] and in [6] was inactive. Also, the result in [8] was inactive.

In the case of `CCCCCCCCCCCCCCO`, the call in test [2], in [3], in [4], in [5] and in test [8] was inactive. Further, the results for the AC50 in test [6] and in [7] were 177 µM (active) and 117 µM (active), respectively.

For the molecule `Cc1ccc(S(=O)(=O)NC(=O)NN2CCCCCC2)cc1`, the molecule was classed as inactive in test [1], in [2], in [3], in [4], in [6] and in test [7]. Also, the result in test [8] and in test [9] was inactive.

In the case of `NNC(=O)c1ccncc1`, the call in [1], in test [2], in test [3], in test [4], in [6] and in test [7] was inactive. Further, the molecule was called inactive in test [8] and in [9].

For `c1ccc2ncccc2c1`, the outcome in test [1], in [2], in test [3], in test [4], in [5] and in test [6] was inactive. Besides, the outcome in [7], in [8] and in test [9] was inactive.

As for `CCCCCCOC(=O)CC(CC(=O)OCCCCCC)(OC(=O)CCC)C(=O)OCCCCCC`, the molecule was classed as inactive in [1], in test [2], in test [3], in test [4], in test [5] and in test [6]. The result in [7], in test [8] and in [9] was inactive.

As to `NC(N)=O`, the call in test [2], in [3], in test [4], in test [5], in test [6] and in [7] was inactive. Further, the outcome in test [8] and in test [9] was inactive.

Consider `O=c1[nH]cnc2c1ncn2[C@H]1CC[C@@H](CO)O1`, for which the molecule was classed as inactive in [1], in test [2], in test [3], in test [4], in [5] and in test [6]. For the same molecule, the molecule was classed as inactive in test [8] and in test [9].

Regarding `CCCCCCCCN(C)C`, the call in test [1], in test [2], in test [3], in [4], in test [5] and in [6] was inactive. In addition, the outcome in test [8] was inactive.
